Reference: PubChem BioAssay (Tox21)
Several values for one entry are separate records, joined by “and”; a condition that tells them apart may be missing. Equal values may be shown once. Inconclusive results are not listed. A call without a number means that no potency is given here. Activity calls are given as the source filed them. Unless noted, calls come from the whole dose curve; as a rule, active = well fitted curve in the direction sought with a large enough effect in the repeat runs; inconclusive = weak or mixed curves; inactive = no such curve, though single readings can be large; an effect the other way counts as inactive or inconclusive.

Tests used:
[1] = qHTS assay for small molecule agonists of the p53 signaling pathway (AID 651631; calls by dose curve; note: nearly all actives have a fitted effect of over 15% in size)
Summary of the method: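 HCT-116 cells carrying a stable p53 response element–beta-lactamase reporter were plated, rested 5 h at 37 °C, then exposed to compound in DMSO for 16 h at 37 °C; reporter activity was read as FRET substrate fluorescence after 2 h at room temperature.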

[2] = qHTS assay for small molecules that induce genotoxicity in human embryonic kidney cells expressing luciferase-tagged ATAD5 (AID 651632); note: nearly all actives have a fitted effect of over 15% in size
Summary of the method: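 A rise in luciferase signal from ATAD5-tagged HEK293T cells marks genetic stress. Cells were exposed to compounds for 16 hr at 37C, 5% CO2, then luciferase was quantified after a 30 min room-temperature incubation with Amplite.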

[3] = qHTS assay for small molecule agonists of the p53 signaling pathway - cell viability (AID 651633; calls by dose curve; note: series mostly up to about 83 µM; nearly all actives have a fitted effect of over 30% in size)
Summary of the method: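 p53RE-bla cells, seeded at 4,000 per well and rested 5 h at 37 C/5% CO2, received compounds in DMSO for 16 h at 37 C. CellTiter-Glo was then added, and luminescence was read after 30 min at room temperature to gauge cytotoxicity.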

[4] = qHTS assay for small molecules that induce genotoxicity in human embryonic kidney cells expressing luciferase-tagged ATAD5 - cell viability (AID 651634; calls by dose curve; note: nearly all actives have a fitted effect of over 25% in size)
Summary of the method: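 Cytotoxicity counter-readout: after 15.5 hr compound treatment at 37C, live-cell protease activity in ATAD5-luciferase HEK293T cells measured by CellTiter-Fluor fluorescence, 30 min development at 37C.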

[5] = qHTS assay for small molecule disruptors of the mitochondrial membrane potential - cell viability (AID 720634; calls by dose curve;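 note: human HepG2 liver cancer cells; series mostly up to about 83 µM; nearly all actives have a fitted effect of over 20% in size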)
Summary of the method: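 Cytotoxicity was quantified from ATP content by CellTiter-Glo luminescence in the same wells as the MMP dye read-out. HepG2 (2,000 cells/well) were plated overnight and exposed to compounds for 1 hr at 37 C.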

[6] = qHTS assay for small molecule disruptors of the mitochondrial membrane potential (AID 720635); note: potency is the fitted concentration of half-maximal effect
Summary of the method: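 HepG2 cells (2,000/well) attached overnight at 37C, then took compound for 1 hr at 37C, 5% CO2. Mito-MPS dye was added for 30 min; fluorescence was read at 490/535 nm (monomers) and 540/590 nm (aggregates).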

[7] = qHTS assay to test for compound auto fluorescence at 590 nm (red) in HepG2 cells (AID 720674)
Summary of the method: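 Compound auto-fluorescence is scored relative to Rose Bengal sodium, measured at 540/590 nm in live HepG2 cultures after 1 hr compound contact (37 C, 5% CO2).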

[8] = qHTS assay to test for compound auto fluorescence at 535 nm (green) in HepG2 cells (AID 720675)
[9] = qHTS assay to test for compound auto fluorescence at 460 nm (blue) in HEK293 cells (AID 720678)
Summary of the method: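 After cell attachment (4-5 hr, 37C), compounds were pinned onto HEK293 monolayers in 10% dialyzed FBS medium. The blue channel (405/460 nm) was read following overnight culture. Equivalency was calculated against triamterene.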

[10] = qHTS assay to test for compound auto fluorescence at 590 nm (red) in HEK293 cells (AID 720679)
Summary of the method: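 Plates of HEK293 cells (10% dialyzed FBS) are treated with 23 nL compound or DMSO vehicle after a 4-5 hr attachment period, incubated overnight at 37C, and read for red fluorescence at 540/590nm.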

[11] = qHTS assay to test for compound auto fluorescence at 535 nm (green) in HEK293 cells (AID 720680)
[12] = qHTS assay to test for compound auto fluorescence at 460 nm (blue) in HEK293 cell free culture (AID 720681)
Summary of the method: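 Test compounds were pinned into cell-free culture medium (DMEM with 10% FBS) and fluorescence was read directly at Ex/Em 405/460 nm. Signals were expressed as fluorescence equivalents of triamterene, with DMSO vehicle as control.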

[13] = qHTS assay to test for compound auto fluorescence at 535 nm (green) in HEK293 cell free culture (AID 720682)
Summary of the method: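 Read-out: 485/535 nm fluorescence intensity, calibrated against fluorescein. Medium only (DMEM + 10% FBS, no cells); test compound or DMSO vehicle added by pintool before plate reading.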

[14] = qHTS assay to test for compound auto fluorescence at 590 nm (red) in HEK293 cell free culture (AID 720683)
Summary of the method: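 Tox21 10K library compounds were pinned into cell-free DMEM with 10% FBS and fluorescence was read at excitation 540 nm. Activity is expressed as Rose Bengal sodium equivalency.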

[15] = qHTS assay to test for compound auto fluorescence at 590 nm (red) in HepG2 cell free culture (AID 720684)
Summary of the method: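 Ex 540 / Em 590 nm read of compound in cell-free MEM (10% FBS). Rose Bengal sodium reference.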

[16] = qHTS assay to test for compound auto fluorescence at 460 nm (blue) in HepG2 cell free culture (AID 720685)
Summary of the method: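 Cell-free plates of MEM plus 10% FBS received 23 nL compound or DMSO vehicle; blue-channel (405/460 nm) intensity scored against triamterene as reference fluorophore.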

[17] = qHTS assay to test for compound auto fluorescence at 460 nm (blue) in HepG2 cells (AID 720687)
Summary of the method: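 Cells (2,000/well in MEM with 10% FBS) attached overnight at 37 C, then were exposed to compound or DMSO for 1 hr at 37 C, 5% CO2. Fluorescence read at Ex/Em 405/460 nm, expressed as triamterene-equivalent signal.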

[18] = biological target: Glucocorticoid receptor (Homo sapiens) (UniProt P04150); experiment: qHTS assay to identify small molecule agonists of the glucocorticoid receptor (GR) signaling pathway (AID 720691; active = well fitted activation curve with a large enough effect in the signal ratio in the repeat runs, not every such curve was filed as active; the % refers to the signal ratio)
Sequence of Glucocorticoid receptor (Homo sapiens) (P04150 whole entry, looked up): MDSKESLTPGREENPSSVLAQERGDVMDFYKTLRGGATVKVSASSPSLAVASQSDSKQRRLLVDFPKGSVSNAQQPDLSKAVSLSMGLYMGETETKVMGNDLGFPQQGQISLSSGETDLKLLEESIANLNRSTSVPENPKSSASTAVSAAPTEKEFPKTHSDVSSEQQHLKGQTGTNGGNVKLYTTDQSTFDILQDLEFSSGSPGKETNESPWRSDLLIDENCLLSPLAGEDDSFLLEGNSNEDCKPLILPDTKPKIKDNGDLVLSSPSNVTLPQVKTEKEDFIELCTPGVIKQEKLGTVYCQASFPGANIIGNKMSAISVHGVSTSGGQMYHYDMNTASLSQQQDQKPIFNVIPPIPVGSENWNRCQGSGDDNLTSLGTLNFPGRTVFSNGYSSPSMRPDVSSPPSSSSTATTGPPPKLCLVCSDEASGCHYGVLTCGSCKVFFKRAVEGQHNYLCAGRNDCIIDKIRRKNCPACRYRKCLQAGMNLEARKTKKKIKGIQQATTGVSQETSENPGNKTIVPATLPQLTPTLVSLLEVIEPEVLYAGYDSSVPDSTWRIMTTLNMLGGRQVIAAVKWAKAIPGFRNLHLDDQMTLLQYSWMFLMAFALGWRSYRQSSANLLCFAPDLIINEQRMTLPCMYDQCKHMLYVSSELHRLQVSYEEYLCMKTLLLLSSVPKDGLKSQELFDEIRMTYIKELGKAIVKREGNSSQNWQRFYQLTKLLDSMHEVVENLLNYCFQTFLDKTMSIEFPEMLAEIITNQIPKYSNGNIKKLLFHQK
Summary of the method: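 Agonist-mode qHTS in HeLa cells stably expressing a glucocorticoid-response-element beta-lactamase reporter. Fluorescence intensity read with FRET substrate (2 h, room temperature) after 18 h compound treatment at 37 C.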

[19] = biological target: Glucocorticoid receptor (Homo sapiens) (UniProt P04150); experiment: qHTS assay to identify small molecule antagonists of the glucocorticoid receptor (GR) signaling pathway (AID 720692; active = well fitted inhibition curve with a large enough effect in the signal ratio in the repeat runs, not every such curve was filed as active; the % refers to the signal ratio)
Summary of the method: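 Inhibition of dexamethasone-driven (5 nM final) beta-lactamase expression was measured in GRE-reporter HeLa cells over 18 h at 37C. Fluorescence was read after 2 h with the B/G FRET substrate at room temperature.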

[20] = qHTS assay to test for compound auto fluorescence at 535 nm (green) in HepG2 cell free culture (AID 720686)

SMILES | Potency [1] | Potency [2] | Potency [3] | Potency [4] | Potency [5] | Potency [6] | outcome [7] | outcome [8] | outcome [9] | outcome [10] | outcome [11] | outcome [12] | outcome [13] | outcome [14] | outcome [15] | outcome [16] | outcome [17] | outcome [18] | Potency [19] | outcome [20]
COc1nc(NC(C)C)nc(NC(C)C)n1 | inactive | inactive | inactive | inactive | inactive | inactive | inactive | inactive | inactive | inactive | inactive | inactive | inactive | inactive | inactive | inactive | inactive | inactive | inactive | –
OCc1ccco1 | inactive | inactive | inactive | inactive | inactive | inactive | inactive | inactive | inactive | inactive | inactive | inactive | inactive | inactive | inactive | inactive | inactive | – | – | inactive
O=[N+]([O-])c1cc([As](=O)(O)O)ccc1O | inactive | inactive | inactive | inactive | inactive | inactive | inactive | inactive | inactive | inactive | inactive | inactive | inactive | inactive | inactive | inactive | inactive | inactive | inactive | inactive
Nc1ccc([As](=O)(O)O)cc1 | inactive | inactive | inactive | inactive | inactive | inactive | inactive | inactive | inactive | inactive | inactive | inactive | inactive | inactive | inactive | inactive | inactive | – | – | inactive
O=C/C=C/c1ccccc1 | inactive | inactive | inactive | inactive | inactive | inactive | inactive | inactive | inactive | inactive | inactive | inactive | inactive | inactive | inactive | inactive | inactive | inactive | inactive | inactive
CN(C)C(=O)C(c1ccccc1)c1ccccc1 | inactive | inactive | inactive | inactive | inactive | inactive | inactive | inactive | inactive | inactive | inactive | inactive | inactive | inactive | inactive | inactive | inactive | – | – | –
COS(=O)(=O)OC | inactive | inactive | inactive | inactive | inactive | inactive | inactive | inactive | inactive | inactive | inactive | inactive | inactive | inactive | inactive | inactive | inactive | inactive | inactive | inactive
CNC(=O)O/N=C/C(C)(C)SC | inactive | inactive | inactive | inactive | inactive | – | inactive | inactive | inactive | inactive | inactive | inactive | inactive | inactive | inactive | inactive | inactive | inactive | inactive | inactive
CC(C)c1cccc(C(C)C)c1O | inactive | inactive | inactive | inactive | inactive | 54.3 µM (active) and 61.1 µM (active) | inactive | inactive | inactive | inactive | inactive | inactive | inactive | inactive | inactive | inactive | inactive | – | – | inactive
CNC(=O)O/N=C/C(C)(C)S(C)(=O)=O | inactive | inactive | inactive | inactive | inactive | inactive | inactive | inactive | inactive | inactive | inactive | inactive | inactive | inactive | inactive | inactive | inactive | inactive | inactive | –
CCSC(=O)N1CCCCCC1 | inactive | inactive | inactive | inactive | inactive | inactive | inactive | inactive | inactive | inactive | inactive | inactive | inactive | inactive | inactive | inactive | inactive | – | – | –
N#Cc1cccc(C#N)c1 | inactive | inactive | inactive | inactive | inactive | inactive | inactive | inactive | inactive | inactive | inactive | inactive | inactive | inactive | inactive | inactive | inactive | inactive | inactive | inactive
CN(C)C(=O)Nc1cccc(C(F)(F)F)c1 | inactive | inactive | inactive | inactive | inactive | inactive | inactive | inactive | inactive | inactive | inactive | inactive | inactive | inactive | inactive | inactive | inactive | – | – | inactive
C=CC#N | inactive | inactive | inactive | inactive | inactive | inactive | inactive | inactive | inactive | inactive | inactive | inactive | inactive | inactive | inactive | inactive | inactive | inactive | inactive | –
O=C(O)COc1ccccc1 | inactive | inactive | inactive | inactive | inactive | inactive | inactive | inactive | inactive | inactive | inactive | inactive | inactive | inactive | inactive | inactive | inactive | inactive | inactive | –
Cc1cc(Cl)ccc1OC(C)C(=O)O (stereo not drawn) | inactive | – | inactive | inactive | inactive | inactive | inactive | inactive | inactive | inactive | inactive | inactive | inactive | inactive | inactive | inactive | inactive | – | – | inactive
